From the supplement of paper PMC11732987, “Enantioselective OTUD7B fragment discovery through chemoproteomics screening and high-throughput optimisation” (Communications Chemistry, 2025)

Assays:
Test in all cases: log2 ratio of Biotin-Ahx-Ub-VS probe labelling (fragment/DMSO); higher = less target engagement (more negative = stronger competition), active = hit call of the paper (q ≤ 0.05, log2 ratio ≤ -1)
Settings in all cases: compound concentration: 200 uM; treatment time: 3 h
[1] = biological target: USP34 (UniProt Q70CQ2)
Summary of the method: (§1)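 Each value is an average log2 ratio of fragment to vehicle, tested by unpaired t-test. The underlying Spectronaut label-free quantities were global-median-normalised, and only proteins with ≥2 unique peptides were included. Triplicate HEK293T lysate samples (495 µg) were exposed to fragment at 200 µM or vehicle for 3 h, then to Biotin-Ahx-Ub-VS at 0.5 µM final for 1 h, before NeutrAvidin enrichment of labelled DUBs, LysC and trypsin digestion, and diaPASEF LC-MS/MS.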

[2] = biological target: T1, USP36 (UniProt Q9P275)
T1 sequence (whole entry): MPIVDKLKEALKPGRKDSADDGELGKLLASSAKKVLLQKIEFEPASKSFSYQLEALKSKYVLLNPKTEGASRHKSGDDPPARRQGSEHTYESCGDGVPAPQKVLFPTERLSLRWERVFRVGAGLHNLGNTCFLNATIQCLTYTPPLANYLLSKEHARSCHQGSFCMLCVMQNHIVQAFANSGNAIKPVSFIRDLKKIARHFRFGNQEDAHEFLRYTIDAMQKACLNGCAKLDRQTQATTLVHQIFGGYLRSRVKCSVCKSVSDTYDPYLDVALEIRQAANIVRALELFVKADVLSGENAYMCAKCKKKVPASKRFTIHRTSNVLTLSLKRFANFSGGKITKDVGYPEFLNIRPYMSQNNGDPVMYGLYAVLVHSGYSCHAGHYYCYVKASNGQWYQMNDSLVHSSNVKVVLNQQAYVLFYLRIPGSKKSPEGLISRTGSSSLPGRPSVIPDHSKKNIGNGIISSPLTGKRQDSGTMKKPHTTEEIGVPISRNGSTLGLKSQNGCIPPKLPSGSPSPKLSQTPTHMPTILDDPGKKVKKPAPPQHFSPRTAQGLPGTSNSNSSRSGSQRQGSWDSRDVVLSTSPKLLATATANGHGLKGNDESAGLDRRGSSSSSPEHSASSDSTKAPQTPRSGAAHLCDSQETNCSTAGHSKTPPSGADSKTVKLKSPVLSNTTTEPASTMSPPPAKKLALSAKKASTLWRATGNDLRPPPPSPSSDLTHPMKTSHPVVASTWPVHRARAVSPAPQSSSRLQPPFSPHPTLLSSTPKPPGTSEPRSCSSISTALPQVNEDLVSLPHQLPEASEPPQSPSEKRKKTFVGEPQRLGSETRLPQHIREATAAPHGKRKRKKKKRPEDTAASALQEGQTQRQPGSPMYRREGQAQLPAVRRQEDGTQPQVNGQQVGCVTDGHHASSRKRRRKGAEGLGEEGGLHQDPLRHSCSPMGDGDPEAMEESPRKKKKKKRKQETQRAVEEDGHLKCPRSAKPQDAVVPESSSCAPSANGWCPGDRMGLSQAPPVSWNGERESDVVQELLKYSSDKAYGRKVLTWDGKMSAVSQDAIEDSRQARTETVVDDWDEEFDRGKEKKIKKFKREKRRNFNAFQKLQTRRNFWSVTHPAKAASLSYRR
Summary of the method: as §1

[3] = biological target: T2, USP38 (UniProt Q8NB14)
T2 sequence (whole entry): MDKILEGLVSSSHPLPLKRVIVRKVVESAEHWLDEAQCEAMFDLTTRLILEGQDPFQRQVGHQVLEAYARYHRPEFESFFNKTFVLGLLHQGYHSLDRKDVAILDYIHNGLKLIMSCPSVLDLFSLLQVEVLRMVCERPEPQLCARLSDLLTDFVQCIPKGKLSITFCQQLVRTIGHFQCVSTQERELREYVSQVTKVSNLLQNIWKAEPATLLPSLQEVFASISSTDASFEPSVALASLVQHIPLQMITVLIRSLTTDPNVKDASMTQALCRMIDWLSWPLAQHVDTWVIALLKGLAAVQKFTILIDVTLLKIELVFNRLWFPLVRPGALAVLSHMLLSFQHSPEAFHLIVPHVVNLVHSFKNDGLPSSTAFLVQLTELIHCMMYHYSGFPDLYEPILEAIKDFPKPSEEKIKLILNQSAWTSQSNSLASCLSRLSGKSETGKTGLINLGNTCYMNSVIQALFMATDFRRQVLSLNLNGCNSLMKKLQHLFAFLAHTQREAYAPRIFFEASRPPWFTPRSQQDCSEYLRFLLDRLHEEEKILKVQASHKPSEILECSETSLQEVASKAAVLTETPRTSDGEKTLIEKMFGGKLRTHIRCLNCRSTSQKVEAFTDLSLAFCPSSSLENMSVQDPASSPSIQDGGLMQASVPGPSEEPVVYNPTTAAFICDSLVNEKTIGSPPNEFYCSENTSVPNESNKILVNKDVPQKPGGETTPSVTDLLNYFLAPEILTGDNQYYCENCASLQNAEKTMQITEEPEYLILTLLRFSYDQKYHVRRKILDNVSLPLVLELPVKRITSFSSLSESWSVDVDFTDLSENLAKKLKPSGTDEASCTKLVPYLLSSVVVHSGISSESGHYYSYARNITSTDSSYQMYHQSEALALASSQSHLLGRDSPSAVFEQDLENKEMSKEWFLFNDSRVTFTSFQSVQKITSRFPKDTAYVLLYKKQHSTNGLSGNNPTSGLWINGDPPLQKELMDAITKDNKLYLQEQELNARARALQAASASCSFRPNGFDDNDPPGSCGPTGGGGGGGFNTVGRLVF
Summary of the method: as §1

[4] = biological target: T3, USP39 (UniProt Q53GS9)
T3 sequence (whole entry): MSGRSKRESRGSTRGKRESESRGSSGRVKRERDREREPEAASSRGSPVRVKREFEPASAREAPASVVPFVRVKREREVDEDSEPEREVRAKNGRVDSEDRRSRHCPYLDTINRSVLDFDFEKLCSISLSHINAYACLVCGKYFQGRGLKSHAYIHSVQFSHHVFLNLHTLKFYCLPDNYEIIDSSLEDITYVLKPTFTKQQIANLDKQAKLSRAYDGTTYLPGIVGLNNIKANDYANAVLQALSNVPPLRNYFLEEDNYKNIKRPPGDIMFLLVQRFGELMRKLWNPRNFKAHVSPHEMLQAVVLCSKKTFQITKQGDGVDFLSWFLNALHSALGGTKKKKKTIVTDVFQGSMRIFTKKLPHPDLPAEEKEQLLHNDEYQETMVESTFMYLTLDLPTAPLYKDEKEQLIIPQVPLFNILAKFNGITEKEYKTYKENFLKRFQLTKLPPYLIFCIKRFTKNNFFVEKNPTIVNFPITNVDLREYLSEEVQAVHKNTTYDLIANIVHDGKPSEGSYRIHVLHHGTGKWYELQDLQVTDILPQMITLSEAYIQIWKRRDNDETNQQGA
Summary of the method: as §1

[5] = biological target: T4, USP4 (UniProt Q13107)
T4 sequence (whole entry): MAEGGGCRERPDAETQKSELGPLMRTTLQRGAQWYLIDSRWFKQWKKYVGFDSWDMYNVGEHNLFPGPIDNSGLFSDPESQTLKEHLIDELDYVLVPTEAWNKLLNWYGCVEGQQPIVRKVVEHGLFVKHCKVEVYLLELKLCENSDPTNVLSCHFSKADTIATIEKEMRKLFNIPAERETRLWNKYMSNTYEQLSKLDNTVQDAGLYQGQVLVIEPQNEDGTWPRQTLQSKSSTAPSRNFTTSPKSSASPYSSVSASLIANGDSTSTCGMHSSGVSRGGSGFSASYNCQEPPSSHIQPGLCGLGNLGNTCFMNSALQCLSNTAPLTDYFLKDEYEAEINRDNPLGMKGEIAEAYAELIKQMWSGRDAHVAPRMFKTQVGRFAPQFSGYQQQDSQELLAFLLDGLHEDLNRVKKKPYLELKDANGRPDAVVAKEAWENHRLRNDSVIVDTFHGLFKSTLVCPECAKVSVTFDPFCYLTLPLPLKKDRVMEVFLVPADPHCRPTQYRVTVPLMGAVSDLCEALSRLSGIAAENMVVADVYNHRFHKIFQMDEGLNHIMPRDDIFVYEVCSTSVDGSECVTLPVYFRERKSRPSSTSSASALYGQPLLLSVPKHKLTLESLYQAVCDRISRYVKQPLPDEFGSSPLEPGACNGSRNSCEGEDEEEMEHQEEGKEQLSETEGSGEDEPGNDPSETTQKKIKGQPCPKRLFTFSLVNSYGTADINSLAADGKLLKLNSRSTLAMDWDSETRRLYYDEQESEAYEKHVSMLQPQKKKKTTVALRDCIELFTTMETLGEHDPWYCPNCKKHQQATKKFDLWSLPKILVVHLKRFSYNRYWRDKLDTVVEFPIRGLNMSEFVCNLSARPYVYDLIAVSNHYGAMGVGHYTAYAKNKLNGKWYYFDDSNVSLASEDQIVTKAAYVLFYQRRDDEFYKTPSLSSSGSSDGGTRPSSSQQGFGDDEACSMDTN
Summary of the method: as §1

Measured: log2 ratio of Biotin-Ahx-Ub-VS probe labelling

Chain of USP34 (Q70CQ2 whole entry, the tested form may be a part): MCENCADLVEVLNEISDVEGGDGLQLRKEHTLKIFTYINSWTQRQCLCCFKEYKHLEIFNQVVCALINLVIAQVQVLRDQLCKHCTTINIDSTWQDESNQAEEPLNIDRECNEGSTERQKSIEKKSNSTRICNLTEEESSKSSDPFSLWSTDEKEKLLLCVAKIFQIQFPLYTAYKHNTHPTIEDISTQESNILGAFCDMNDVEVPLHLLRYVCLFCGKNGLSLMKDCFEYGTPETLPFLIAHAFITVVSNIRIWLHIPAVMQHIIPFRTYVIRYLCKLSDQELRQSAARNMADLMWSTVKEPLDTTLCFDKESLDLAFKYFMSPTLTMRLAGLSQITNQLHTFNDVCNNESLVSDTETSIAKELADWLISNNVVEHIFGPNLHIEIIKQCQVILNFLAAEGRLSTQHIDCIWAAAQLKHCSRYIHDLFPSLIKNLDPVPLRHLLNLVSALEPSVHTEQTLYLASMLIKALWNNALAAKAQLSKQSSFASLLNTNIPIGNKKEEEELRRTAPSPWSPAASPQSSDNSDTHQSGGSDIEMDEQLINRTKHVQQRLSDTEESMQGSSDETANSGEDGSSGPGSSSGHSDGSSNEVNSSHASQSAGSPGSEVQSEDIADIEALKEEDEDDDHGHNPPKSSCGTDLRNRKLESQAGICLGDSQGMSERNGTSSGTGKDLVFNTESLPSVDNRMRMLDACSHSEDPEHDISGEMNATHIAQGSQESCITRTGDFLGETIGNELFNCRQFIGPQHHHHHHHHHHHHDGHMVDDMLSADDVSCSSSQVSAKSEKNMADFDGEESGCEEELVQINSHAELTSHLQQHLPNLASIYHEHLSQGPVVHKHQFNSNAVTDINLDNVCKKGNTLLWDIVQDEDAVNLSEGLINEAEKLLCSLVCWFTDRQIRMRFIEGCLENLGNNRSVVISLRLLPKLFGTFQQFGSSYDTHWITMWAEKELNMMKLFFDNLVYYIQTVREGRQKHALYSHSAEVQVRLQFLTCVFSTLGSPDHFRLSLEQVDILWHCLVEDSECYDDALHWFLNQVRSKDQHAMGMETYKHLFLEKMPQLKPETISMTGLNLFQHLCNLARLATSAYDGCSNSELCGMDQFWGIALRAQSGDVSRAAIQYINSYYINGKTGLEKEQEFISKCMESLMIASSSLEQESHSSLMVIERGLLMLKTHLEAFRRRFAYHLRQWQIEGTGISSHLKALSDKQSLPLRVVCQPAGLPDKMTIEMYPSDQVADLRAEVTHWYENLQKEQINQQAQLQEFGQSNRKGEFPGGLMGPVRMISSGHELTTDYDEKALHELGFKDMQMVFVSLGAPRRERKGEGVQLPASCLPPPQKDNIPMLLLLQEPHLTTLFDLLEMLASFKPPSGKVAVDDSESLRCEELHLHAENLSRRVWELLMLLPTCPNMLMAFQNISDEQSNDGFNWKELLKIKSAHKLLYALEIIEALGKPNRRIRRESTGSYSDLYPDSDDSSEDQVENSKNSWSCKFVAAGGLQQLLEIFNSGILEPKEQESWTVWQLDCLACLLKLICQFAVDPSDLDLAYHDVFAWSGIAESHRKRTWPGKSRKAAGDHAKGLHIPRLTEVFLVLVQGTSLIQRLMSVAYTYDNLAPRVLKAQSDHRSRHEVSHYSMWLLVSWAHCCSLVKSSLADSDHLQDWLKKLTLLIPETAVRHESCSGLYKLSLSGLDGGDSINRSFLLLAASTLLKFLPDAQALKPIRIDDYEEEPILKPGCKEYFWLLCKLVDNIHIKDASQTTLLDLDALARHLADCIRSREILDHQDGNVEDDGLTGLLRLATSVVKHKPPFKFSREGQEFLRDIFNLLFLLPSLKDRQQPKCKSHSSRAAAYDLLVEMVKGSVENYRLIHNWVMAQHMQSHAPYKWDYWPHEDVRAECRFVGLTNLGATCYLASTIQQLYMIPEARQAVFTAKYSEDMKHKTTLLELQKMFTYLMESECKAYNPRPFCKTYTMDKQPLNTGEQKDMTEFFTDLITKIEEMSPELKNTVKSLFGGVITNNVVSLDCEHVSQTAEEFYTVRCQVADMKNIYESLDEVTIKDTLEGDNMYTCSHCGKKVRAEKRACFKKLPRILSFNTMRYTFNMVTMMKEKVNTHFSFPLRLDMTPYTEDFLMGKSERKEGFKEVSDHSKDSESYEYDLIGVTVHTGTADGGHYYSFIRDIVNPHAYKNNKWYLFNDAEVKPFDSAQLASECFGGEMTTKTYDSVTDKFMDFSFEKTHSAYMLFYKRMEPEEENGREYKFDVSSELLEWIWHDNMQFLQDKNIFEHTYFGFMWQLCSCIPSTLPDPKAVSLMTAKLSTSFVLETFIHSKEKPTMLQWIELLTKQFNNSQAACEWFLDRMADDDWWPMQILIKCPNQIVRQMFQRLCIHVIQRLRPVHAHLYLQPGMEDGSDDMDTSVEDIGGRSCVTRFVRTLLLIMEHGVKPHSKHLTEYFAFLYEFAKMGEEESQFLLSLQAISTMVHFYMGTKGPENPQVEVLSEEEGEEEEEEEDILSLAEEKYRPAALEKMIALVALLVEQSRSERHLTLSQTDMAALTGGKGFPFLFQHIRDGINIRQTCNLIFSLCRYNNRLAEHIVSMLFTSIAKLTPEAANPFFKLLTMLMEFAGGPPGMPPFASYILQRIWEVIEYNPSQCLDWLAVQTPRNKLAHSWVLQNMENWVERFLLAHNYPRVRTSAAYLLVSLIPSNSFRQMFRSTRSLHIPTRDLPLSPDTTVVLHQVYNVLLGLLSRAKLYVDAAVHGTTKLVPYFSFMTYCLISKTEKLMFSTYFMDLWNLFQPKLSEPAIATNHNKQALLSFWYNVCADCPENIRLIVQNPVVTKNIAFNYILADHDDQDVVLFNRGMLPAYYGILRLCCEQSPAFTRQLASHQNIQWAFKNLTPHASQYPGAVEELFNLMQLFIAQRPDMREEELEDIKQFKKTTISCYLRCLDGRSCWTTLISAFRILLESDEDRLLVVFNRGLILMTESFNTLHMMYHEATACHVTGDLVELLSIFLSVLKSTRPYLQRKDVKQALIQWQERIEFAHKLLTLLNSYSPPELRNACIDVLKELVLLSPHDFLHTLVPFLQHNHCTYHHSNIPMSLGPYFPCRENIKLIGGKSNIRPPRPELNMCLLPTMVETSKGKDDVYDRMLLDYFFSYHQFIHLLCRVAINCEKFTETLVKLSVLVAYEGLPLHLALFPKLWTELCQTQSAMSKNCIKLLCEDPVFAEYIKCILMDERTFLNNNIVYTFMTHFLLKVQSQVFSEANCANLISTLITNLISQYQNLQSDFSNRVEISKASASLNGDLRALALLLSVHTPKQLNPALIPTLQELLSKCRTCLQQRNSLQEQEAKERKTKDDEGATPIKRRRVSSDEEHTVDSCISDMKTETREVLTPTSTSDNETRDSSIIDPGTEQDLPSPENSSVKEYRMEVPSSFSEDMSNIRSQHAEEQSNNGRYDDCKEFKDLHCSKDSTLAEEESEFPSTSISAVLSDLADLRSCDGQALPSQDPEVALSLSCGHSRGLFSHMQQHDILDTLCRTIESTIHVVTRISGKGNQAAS

Cc1ccc(C)c(Oc2ccc(CNC(=O)CCl)cn2)c1.Cl
inactive: [1] -0.224 | [2] -0.158 | [3] -0.222 | [4] 0.00552 | [5] -0.39
